In the library only some 3.4% were active in any assay of this set; here they are far more common.
FBW7 activator – FBW7 E3 ligase activators, primary screen, biochemical, AlphaScreen, human. hit rate 0.13% among 650,000. AlphaScreen FBW7–phospho-cyclin E peptide binding, activator screen. normalized activity (activation), % at 26.1 µM. F-box/WD repeat-containing protein 7 (Homo sapiens), Q969H0; in the data active = normalized activity above about 1.9%;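 also: purified mutant Fbw7 with reduced substrate affinity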
MITF primary – MITF inhibitors, primary screen, biochemical, AlphaScreen, human | Microphthalmia-associated transcription factor (Homo sapiens), O75030 | AlphaScreen MITF homodimerization, bead proximity signal | inhibition, % at 2.6 µM | hit rate 0.91% among 650,000 | AID 1259374, 2018; in the data active = inhibition above about 50%;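 also: 0% = vehicle wells with protein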
Target sequence (O75030 whole entry, looked up): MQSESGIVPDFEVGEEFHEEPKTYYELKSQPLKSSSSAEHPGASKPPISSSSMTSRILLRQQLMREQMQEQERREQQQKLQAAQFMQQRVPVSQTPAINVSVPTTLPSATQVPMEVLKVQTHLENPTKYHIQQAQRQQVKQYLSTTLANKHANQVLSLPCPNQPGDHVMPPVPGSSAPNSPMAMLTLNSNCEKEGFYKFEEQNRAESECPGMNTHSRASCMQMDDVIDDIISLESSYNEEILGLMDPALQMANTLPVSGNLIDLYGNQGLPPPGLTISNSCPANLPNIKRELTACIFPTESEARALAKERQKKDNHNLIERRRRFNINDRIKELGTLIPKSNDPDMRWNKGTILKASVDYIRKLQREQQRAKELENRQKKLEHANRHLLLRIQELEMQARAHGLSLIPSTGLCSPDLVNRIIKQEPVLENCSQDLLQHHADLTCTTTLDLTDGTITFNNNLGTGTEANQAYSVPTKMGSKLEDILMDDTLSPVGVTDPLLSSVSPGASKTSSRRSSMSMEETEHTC
GPR151 activ – activators of human GPR151, primary screen, cell-based, PathHunter beta-arrestin, luminescence | hit rate 1% among 650,000 | PathHunter beta-arrestin GPR151 cells | AID 1508602, 2020 | activation, % at 11.2 µM; in the data active = activation above about 4.9%;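 also: 0% = median of compound wells and 100% = cells with positive control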
TEAD-YAP inh – TEAD-YAP interaction inhibition, primary screen, TEAD-YAP interaction inhibitor project, luminescence, HEK-TIYL cells. TEAD-Gal4/YAP UAS-luciferase luminescence. inhibition, % at 9.12 µM. hit rate 1.4% among 640,000; in the data active = inhibition above about 32%;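 also: 0% = median of test compound wells and 100% = reference inhibitor wells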
GPR151 conf act – GPR151 activators, triplicate retest, confirmation, cell-based, PathHunter beta-arrestin, luminescence; activation, % at 11.2 µM; shares compounds with GPR151 activ; GPR151 PathHunter beta-arrestin cells, 90 min; % of EA-reagent control over plate median; 6,700 tested, under 10 active;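 active = mean percent activation across replicates above the confirmation screen cutoff of 4.91%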
GPR119 counter – GPR119 activators in beta-arrestin cells, counter-screen for GPR151 activator project, cell-based, PathHunter beta-arrestin, luminescence, triplicate; hit rate 0.3% among 6,700; 90 min; 0 = compound-well median, 100 = enzyme-acceptor control; activation, % at 11.2 µM; AID 1508611, 2020; shares compounds with GPR151 activ;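 active = mean percent activation in the counterscreen above 29.09%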;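 also: counterscreen on off-target GPR119 to flag nonselective hits from the GPR151 activator screen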
An asterisk follows results filed as active; · = no result given; ! = not confirmed by another sample.

SMILES	FBW7 activator	MITF primary	GPR151 activ	TEAD-YAP inh	GPR151 conf act	GPR119 counter
COc1cc(/C=N/N2C(C)CCCC2C)cc(Br)c1O (stereo not drawn)	0	-12	8.2*	1	-1	-9
COc1cc(C2Nc3ccccc3NC3=C2C(=O)CC(c2ccccc2Cl)C3)cc(OC)c1OC (stereo not drawn)	0	16	5.6*	-1	0	-3
CCN=c1sc(/C=C2\C=Nc3ccccc32)c(O)n1CC	0	0	0	-6	·	·
COc1cccc(OC)c1C(=O)N(Cc1nc(-c2ccc(C)cc2)no1)C(C)C	0	-7	9.7*	14	0	-15
COc1ccc(-c2cc(Nc3ccc(Oc4ccccc4)cc3)nc(N)n2)cc1	0	8	5	-2	·	·
Cc1ccc(C)c(S(=O)(=O)Nc2cc(N3CCCS3(=O)=O)ccc2C)c1	0	3	0	4	·	·
Cc1cc(NC2CC2)nc(Nc2ccc(-n3ccnc3)cc2)n1	0	-9	5.3*	-12	-1	-11
CCOc1ccc(Oc2cc(NC(=O)c3cccc(F)c3)cc(NC(=O)c3cccc(F)c3)c2)cc1	0	3	1	-6	·	·
COc1ccccc1OCC(=O)Nc1ccc(S(=O)(=O)NC(C)=O)cc1	0	0	16*	12	-1	-9
Cc1ccc(Sc2cc(C(=O)NC3CCC(C)CC3)c3ccccc3n2)cc1 (stereo not drawn)	0	4	0	-3	·	·
CCOC(=O)COc1ccc2ccccc2c1/C=N/n1c(C)nc2ccccc2c1=O	0	7	5.0*	-4	-1	-12
Cc1ccc(-c2noc(CN(C(=O)CCN3C(=O)c4ccccc4C3=O)C(C)C)n2)cc1	0	13	5.1*	5	-1	-9
CC(NCc1ccco1)C(=O)N1c2ccccc2CC1C (stereo not drawn)	0	28	1	6	·	·
CCP(=O)(CC)c1ccccc1C(=O)O	0	0	0	-2	·	·
COc1ccc(CNC(=O)CCSC)cc1OC	0	-5	-1	2	·	·
COc1ccc(C(=O)NNC(=O)CSc2ncn[nH]2)cc1	0	15	11*	2	0	-2
CCOc1ccc(C(=O)N(Cc2nc(-c3ccc(OC)cc3)no2)C(C)C)cc1OCC	0	3	-1	-3	·	·
C/C(=N\NC(=O)CCc1ccccc1)c1ccncc1	0	-14	7.2*	-10	0	1
Cc1cc(Br)ccc1OCC(=O)N(C(C)C)C(C)C	0	40	2	5	·	·
COc1ccccc1OC(C)C(=O)NC1CCCCC1 (stereo not drawn)	0	-12	6.4*	-4	-1	-7
Oc1ccc(Br)cc1-c1nnc2ccc3ccccc3n12	0	15	10*	6	0	14
COCc1nnc(NC(=O)C2CCCCC2)s1	0	13	6.4*	-7	-1	-10
COc1cccc(/C=C2\C(=O)N(c3ccccc3)N=C2C)c1O	0	2	-2	-7	·	·
Cc1ccccc1-c1cnnc(NCc2cc(-c3ccccc3)on2)n1	0	18	-2	-3	·	·
COc1cccc(OC)c1C(=O)Nc1c(C)n(C)n(-c2ccccc2)c1=O	0	-5	2	2	·	·
SMILES	FBW7 activator	MITF primary	GPR151 activ	TEAD-YAP inh	GPR151 conf act	GPR119 counter
O=C(Nc1nnc(C(c2ccccc2)c2ccccc2)s1)c1ccccc1F	0	14	0	-5	·	·
N#Cc1ccc(NC(=O)COC(=O)C2COc3ccccc3O2)cc1 (stereo not drawn)	0	2	7.8*	2	0	1
CCc1ccc(C(=O)NC(CC(C)C)C(=O)Nc2cc(C)on2)cc1 (stereo not drawn)	0	3	5.3*	0	0	-1
COc1cc(NC(=O)Cc2ccc(F)cc2)c(OC)cc1Cl	1	2	5.0*	-5	0	-5
Cc1nc(-c2ccc(S(=O)(=O)N3CCOCC3)cc2)cs1	0	4	8.6*	1	0	2
O=C(CSc1n[nH]c(-c2ccncc2)n1)c1ccc(F)cc1	0	-7	2	3	·	·
O=C1CCCN1Cc1n[nH]c(=S)n1CCCN1CCOCC1	0	3	-2	0	·	·
O=C(COC(=O)c1cccnc1)Nc1ccccc1F	0	11	1	3	·	·
O=C(Nc1ccccc1C(F)(F)F)C1C2CC3OC(=O)C1C3C2 (stereo not drawn)	0	-14	0	-11	·	·
Cc1nn(S(=O)(=O)c2ccc(Br)cc2)c(C)c1Sc1ccc(Cl)cc1	0	20	-1	0	·	·
Cc1ccc(NC(=O)c2cnc(SCc3cccnc3)n(C)c2=O)cc1C	0	-7	10.0*	-29	-1	-18
CN(Cc1nc(-c2ccccc2)no1)S(=O)(=O)c1ccc(Cl)cc1	0	3	5.5*	5	-1	-8
COCCNC(=O)Cc1ccc(F)cc1	0	0	5.4*	-6	0	-5
Cc1cc(Nc2ccccc2)nc(Nc2ccc(-n3ccnc3)cc2)n1	0	-2	4	-1	·	·
COc1ccc(S(=O)(=O)N2CC=C(C(=O)NC3CCC(C)CC3)CC2)cc1 (stereo not drawn)	0	6	1	2	·	·
CC(C)(C)c1cc(Br)ccc1OCC(=O)Nc1nc2ccccc2s1	0	3	2	1	·	·
CC(C)(C)c1ccc(C(=O)Nc2nnc(Cc3ccccc3F)s2)cc1	0	5	1	-1	·	·
Cc1cc(C)c(S(=O)(=O)Nc2ccc(F)cc2)cc1C	0	10	0	-1	·	·
COc1ccc(/C=C2\N=C(c3ccc(C)cc3)OC2=O)c(OC)c1	0	-2	0	-4	·	·
Cc1cc(Cl)ccc1OC(C)C(=O)NCc1ccco1 (stereo not drawn)	0	12	6.9*	4	1	16
CC(C)N(Cc1nc(-c2ccccc2)no1)C(=O)CCN1C(=O)c2ccccc2C1=O	0	-8	3	9	·	·

High-throughput results as filed in PubChem BioAssay.
